Assay results reported in PubChem BioAssay (NCATS).

Experiment: qHTS drug screen for cell cycle checkpoint inhibitors in PARPi-resistant BRCA-mutant ovarian cancer cell lines. (AID 1963452)
Settings: PEO1/OlaR viability, CellTiter-Glo luminescence, 96 h; measured here: PEO1 parental Z-AUC; stronger effect = lower value
In short: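 PEO1, PEO4 and PEO1/OlaR ovarian cancer cells, 600 per well, exposed 96 h at 37C to a dilution series. Viability read by CellTiter-Glo luminescence, normalized to DMSO and empty wells; activity summarized as Z-AUC.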

| Structure (SMILES) | Z-AUC |
| --- | --- |
| Nc1nc2[nH]cc(CCc3ccc(C(=O)N[C@@H](CCC(=O)O)C(=O)O)cc3)c2c(=O)[nH]1 | 1.12 |
| Cc1cc(-c2ccc(CC(=O)Nc3ccc(-c4cccnc4)cc3)cc2)ccn1 | 0.679 |
| Cc1cc(Nc2nc(N[C@@H](C)c3ncc(F)cn3)ncc2Cl)n[nH]1 | -1.18 |
| N#CC[C@H](C1CCCC1)n1cc(-c2ncnc3[nH]ccc23)cn1 | 0.0833 |
| CC(=O)NC(C)c1ccc(Oc2ccc(OC(C)C)cc2)cc1 (stereo not drawn) | 0.0694 |
| COc1ccc(COc2cc3oc(=O)c4cc(C(C)O)ccc4c3cc2OC)cc1 (stereo not drawn) | 0.636 |
| Cn1cnc2c(F)c(Nc3ccc(Br)cc3Cl)c(C(=O)NOCCO)cc21 | 0.0472 |
| CC1(C)Cc2c(-c3ccccc3)c(-c3ccc(Cl)cc3)c(CC(=O)O)n2C1 | 0.818 |
| COc1ccc(-c2ccc3c(N4CCOCC4)nc(N4C[C@@H](C)O[C@@H](C)C4)nc3n2)cc1CO | 1.12 |
| CNCc1ccc(-c2[nH]c3cc(F)cc4c3c2CCNC4=O)cc1 | 0.569 |
| CCOc1cc(N2CCC(O)CC2)ccc1Nc1ncc2c(n1)N(C)c1ccccc1C(=O)N2C | 0.271 |
| CS(=O)(=O)Oc1ccc2c(NC(N)=O)c(C(=O)c3ccc(Cl)cc3Cl)oc2c1 | 1.13 |
| COc1cc(Nc2ncc3c(n2)-c2ccc(Cl)cc2C(c2c(F)cccc2OC)=NC3)ccc1C(=O)O | -0.991 |
| COc1nc(-c2ccc3c(c2)OCO3)n(-c2ccc(NC(=O)CSc3ccccc3)cc2)n1 | 1.23 |
| CCCS(=O)(=O)Nc1ccc(F)c(C(=O)c2c[nH]c3ncc(Cl)cc23)c1F | 0.791 |
| CCCCCCCc1ccc(CCc2cccc(O)c2C(=O)O)cc1 | 0.41 |
| Nc1nccc(-c2ccc3noc(-c4ccc(Cl)cc4)c3c2)n1 | 0.344 |
| C[C@]12CCC(=O)C=C1CC[C@@H]1[C@@H]2[C@@H](O)C[C@@]2(C)[C@H]1CC[C@]2(O)C(=O)CO | 0.66 |
| S=C(NCc1ccc2c(c1)OCO2)N1CCN(c2ncnc3c2oc2ccccc23)CC1 | -1.16 |
| O=c1[nH]c(-c2ccc(C(F)(F)F)cc2)nc2c1CSCC2 | 0.431 |

| Structure (SMILES) | Z-AUC |
| --- | --- |
| OC[C@H](Cc1ccccc1)Nc1nc(Oc2ccc3c(c2)CCC3)nc2c1ncn2Cc1ccc(-c2ccccc2)cc1 | 0.249 |
| COc1cc2nccc(Oc3ccc(NC(=O)NC4CC4)c(Cl)c3)c2cc1C(N)=O | 0.621 |
| CN[C@@H](C)C(=O)N[C@H]1CCCC[C@H]2CC[C@@H](C(=O)N[C@@H](c3ccccc3)c3cn(CCCCc4ccc(CCCCn5cc([C@@H](NC(=O)[C@@H]6CC[C@@H]7CCCC[C@H](NC(=O)[C@H](C)NC)C(=O)N76)c6ccccc6)nn5)cc4)nn3)N2C1=O | 0.404 |
| O=C(Nc1cccnc1)N1CCC(Cc2cccc(Oc3ccc(C(F)(F)F)cn3)c2)CC1 | -1.46 |
| OCCC#Cc1nc(-c2ccc(F)cc2)c(-c2ccncc2)n1CCCc1ccccc1 | 0.482 |
| Cc1ccnc(NS(=O)(=O)c2ccc(NC(=O)Nc3ccc(S(=O)(=O)Nc4nccc(C)n4)cc3)cc2)n1 | -0.318 |
| CO[C@@H]1[C@H](N(C)C(=O)c2ccccc2)C[C@H]2O[C@]1(C)n1c3ccccc3c3c4c(c5c6ccccc6n2c5c31)C(=O)NC4 | -1.27 |
| C/C(=C\C(=O)Nc1ccccc1C(=O)O)c1ccc2ccccc2c1 | 0.668 |
| CC1(C)CNc2cc(NC(=O)c3cccnc3NCc3ccncc3)ccc21 | 0.457 |
| COc1cccc2cc(-c3nc(C4CCC(C(=O)O)CC4)n4ncnc(N)c34)[nH]c12 (stereo not drawn) | -0.688 |
| Cc1cccc(-c2nn(C(=S)Nc3ccccc3)cc2-c2ccnc3ccccc23)n1 | 0.402 |
| CCn1c(-c2nonc2N)nc2cnc(Oc3cccc(NC(=O)c4ccc(OCCN5CCOCC5)cc4)c3)cc21 | 0.828 |
| O=C1[C@H](Cc2ccc(O)cc2)N2C(=O)CCN(C(=O)NCc3ccccc3)[C@H]2CN1Cc1cccc2ccccc12 | 0.318 |
| CCOc1ccn(-c2ccc(F)cc2)c(=O)c1C(=O)Nc1ccc(Oc2ccnc(N)c2Cl)c(F)c1 | -0.706 |
| COc1c(Cl)cc2c([nH]c3cnccc32)c1NC(=O)c1cccnc1C | 0.859 |
| CN(C)C(=O)c1ccc(S(=O)(=O)c2ccc(NC(=O)[C@@](C)(O)C(F)(F)F)c(Cl)c2)cc1 | -0.221 |
| CC(C)c1onc(-c2c(Cl)cccc2Cl)c1COc1ccc(/C=C/c2cccc(C(=O)O)c2)c(Cl)c1 | -0.0133 |
| CCC(=O)N[C@H]1CC[C@H](C(=O)N(C)c2ccc(-c3nc4ccccc4o3)cc2)C1 | -0.000542 |
| CNC(=O)c1ccc(N2C(=S)N(c3ccc(C#N)c(C(F)(F)F)c3)C(=O)C2(C)C)cc1F | 0.676 |

Same assay, conditions: PEO1/OlaR viability, CellTiter-Glo luminescence, 96 h; measured here: PEO4 Z-AUC; stronger effect = lower value

| Structure (SMILES) | Z-AUC |
| --- | --- |
| Nc1nc2[nH]cc(CCc3ccc(C(=O)N[C@@H](CCC(=O)O)C(=O)O)cc3)c2c(=O)[nH]1 | 1.26 |
| Cc1cc(-c2ccc(CC(=O)Nc3ccc(-c4cccnc4)cc3)cc2)ccn1 | 0.307 |
| Cc1cc(Nc2nc(N[C@@H](C)c3ncc(F)cn3)ncc2Cl)n[nH]1 | -1.3 |
| N#CC[C@H](C1CCCC1)n1cc(-c2ncnc3[nH]ccc23)cn1 | 0.752 |
| CC(=O)NC(C)c1ccc(Oc2ccc(OC(C)C)cc2)cc1 (stereo not drawn) | -0.363 |
| COc1ccc(COc2cc3oc(=O)c4cc(C(C)O)ccc4c3cc2OC)cc1 (stereo not drawn) | 1.09 |
| Cn1cnc2c(F)c(Nc3ccc(Br)cc3Cl)c(C(=O)NOCCO)cc21 | -0.246 |
| CC1(C)Cc2c(-c3ccccc3)c(-c3ccc(Cl)cc3)c(CC(=O)O)n2C1 | 0.66 |
| COc1ccc(-c2ccc3c(N4CCOCC4)nc(N4C[C@@H](C)O[C@@H](C)C4)nc3n2)cc1CO | 1.19 |
| CNCc1ccc(-c2[nH]c3cc(F)cc4c3c2CCNC4=O)cc1 | 0.848 |
| CCOc1cc(N2CCC(O)CC2)ccc1Nc1ncc2c(n1)N(C)c1ccccc1C(=O)N2C | 0.379 |
| CS(=O)(=O)Oc1ccc2c(NC(N)=O)c(C(=O)c3ccc(Cl)cc3Cl)oc2c1 | 1.11 |
| COc1cc(Nc2ncc3c(n2)-c2ccc(Cl)cc2C(c2c(F)cccc2OC)=NC3)ccc1C(=O)O | -1.47 |
| COc1nc(-c2ccc3c(c2)OCO3)n(-c2ccc(NC(=O)CSc3ccccc3)cc2)n1 | 1.19 |
| CCCS(=O)(=O)Nc1ccc(F)c(C(=O)c2c[nH]c3ncc(Cl)cc23)c1F | 0.927 |
| CCCCCCCc1ccc(CCc2cccc(O)c2C(=O)O)cc1 | 0.518 |
| Nc1nccc(-c2ccc3noc(-c4ccc(Cl)cc4)c3c2)n1 | 0.149 |
| C[C@]12CCC(=O)C=C1CC[C@@H]1[C@@H]2[C@@H](O)C[C@@]2(C)[C@H]1CC[C@]2(O)C(=O)CO | -0.19 |
| S=C(NCc1ccc2c(c1)OCO2)N1CCN(c2ncnc3c2oc2ccccc23)CC1 | 0.0465 |
| O=c1[nH]c(-c2ccc(C(F)(F)F)cc2)nc2c1CSCC2 | 0.432 |

| Structure (SMILES) | Z-AUC |
| --- | --- |
| OC[C@H](Cc1ccccc1)Nc1nc(Oc2ccc3c(c2)CCC3)nc2c1ncn2Cc1ccc(-c2ccccc2)cc1 | 0.323 |
| COc1cc2nccc(Oc3ccc(NC(=O)NC4CC4)c(Cl)c3)c2cc1C(N)=O | 0.0753 |
| CN[C@@H](C)C(=O)N[C@H]1CCCC[C@H]2CC[C@@H](C(=O)N[C@@H](c3ccccc3)c3cn(CCCCc4ccc(CCCCn5cc([C@@H](NC(=O)[C@@H]6CC[C@@H]7CCCC[C@H](NC(=O)[C@H](C)NC)C(=O)N76)c6ccccc6)nn5)cc4)nn3)N2C1=O | 0.201 |
| O=C(Nc1cccnc1)N1CCC(Cc2cccc(Oc3ccc(C(F)(F)F)cn3)c2)CC1 | -1.18 |
| OCCC#Cc1nc(-c2ccc(F)cc2)c(-c2ccncc2)n1CCCc1ccccc1 | 0.663 |
| Cc1ccnc(NS(=O)(=O)c2ccc(NC(=O)Nc3ccc(S(=O)(=O)Nc4nccc(C)n4)cc3)cc2)n1 | 0.813 |
| CO[C@@H]1[C@H](N(C)C(=O)c2ccccc2)C[C@H]2O[C@]1(C)n1c3ccccc3c3c4c(c5c6ccccc6n2c5c31)C(=O)NC4 | -1.21 |
| C/C(=C\C(=O)Nc1ccccc1C(=O)O)c1ccc2ccccc2c1 | 0.827 |
| CC1(C)CNc2cc(NC(=O)c3cccnc3NCc3ccncc3)ccc21 | 0.272 |
| COc1cccc2cc(-c3nc(C4CCC(C(=O)O)CC4)n4ncnc(N)c34)[nH]c12 (stereo not drawn) | -0.315 |
| Cc1cccc(-c2nn(C(=S)Nc3ccccc3)cc2-c2ccnc3ccccc23)n1 | 0.406 |
| CCn1c(-c2nonc2N)nc2cnc(Oc3cccc(NC(=O)c4ccc(OCCN5CCOCC5)cc4)c3)cc21 | 0.912 |
| O=C1[C@H](Cc2ccc(O)cc2)N2C(=O)CCN(C(=O)NCc3ccccc3)[C@H]2CN1Cc1cccc2ccccc12 | 0.0223 |
| CCOc1ccn(-c2ccc(F)cc2)c(=O)c1C(=O)Nc1ccc(Oc2ccnc(N)c2Cl)c(F)c1 | -0.86 |
| COc1c(Cl)cc2c([nH]c3cnccc32)c1NC(=O)c1cccnc1C | 0.857 |
| CN(C)C(=O)c1ccc(S(=O)(=O)c2ccc(NC(=O)[C@@](C)(O)C(F)(F)F)c(Cl)c2)cc1 | 0.763 |
| CC(C)c1onc(-c2c(Cl)cccc2Cl)c1COc1ccc(/C=C/c2cccc(C(=O)O)c2)c(Cl)c1 | 0.0704 |
| CCC(=O)N[C@H]1CC[C@H](C(=O)N(C)c2ccc(-c3nc4ccccc4o3)cc2)C1 | 0.214 |
| CNC(=O)c1ccc(N2C(=S)N(c3ccc(C#N)c(C(F)(F)F)c3)C(=O)C2(C)C)cc1F | 0.909 |
